Measured values taken from PubChem BioAssay (NCATS).
Several values for one entry are separate records, joined by “and”; a condition that tells them apart may be missing. Equal entries are not always repeated. Inconclusive results are not listed. Activity calls are given as the source filed them. Unless noted, calls come from the whole dose curve; as a rule, active = well fitted curve in the direction sought with a large enough effect; inconclusive = small, poorly fitted or top-dose-only effect, or another doubt; inactive = no such curve, though single readings can be large; an effect the other way counts as inactive or inconclusive.

Legend:
[1] = Cell Viability - BJ (AID 421; calls by dose curve;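 note: potency is the fitted concentration of half-maximal effect; cells exposed to compound for 40 hours at 37 °C before readout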); settings: BJ fibroblast viability, qHTS
Outline: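 Quantitative HTS: ATP depletion in BJ cells after 40 hr compound exposure in complete culture medium, detected with CellTiter-Glo; AC50 from standard Hill fits.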

[2] = Cell Viability - HepG2 (AID 433; calls by dose curve;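 note: potency is the fitted concentration of half-maximal effect; potency for ATP loss meaning cytotoxicity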); settings: qHTS
Outline: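 In this qHTS format, a 40 h, 37 °C compound incubation of HepG2 cells in complete medium precedes a 20 min CellTiter-Glo step at room temperature. Tamoxifen and doxorubicin serve as positive controls; Hill-equation fits yield AC50.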

[3] = Cellular Toxicity (caspase-3) MRC-5 (AID 659); settings: MRC-5 cells, luminescence, normalized: DMSO 0%, 10 µM staurosporine 100%; series mostly up to 91.7 µM
Outline: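 Concentration-dependent caspase 3/7 activation is measured in human normal lung fibroblasts (MRC-5) following 16-hour treatment. AC50 values come from standard Hill-equation modeling of luminescence normalized to DMSO and 10 uM staurosporine.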

[4] = Cellular Toxicity (caspase-3) N2a (AID 665); settings: N2a cells, luminescence, normalized: DMSO 0%, 10 µM staurosporine 100%; series mostly up to 92.2 µM;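 note: compound exposure lasted 16 h at 37 °C before readout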
Outline: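 Mouse N2a neuroblastoma cells (1500/well) were treated with compounds for 16 h at 37 °C, then caspase-3/7 activity was read by Caspase-Glo luminescence after 1 h at room temperature. Data were normalized to DMSO and 10 uM staurosporine; AC50 from Hill fits.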

[5] = Cellular Toxicity (caspase-3) Renal Proximal Tubule (AID 667); settings: renal proximal tubule cells; series mostly up to 91.7 µM;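 note: cells exposed to compound for 16 hours at 37 °C before detection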
Outline: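 Caspase-Glo 3/7 read-out, rat primary kidney proximal tubule cells. Compound exposure 16 h, 37 °C; detection after 1 h at RT. Activity scaled to DMSO and 10 uM staurosporine.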

[6] = Cell Viability - LYMP2-001 (AID 921); settings: LYMP2-001 lymphoblastoid cell viability; series mostly up to 92.2 µM;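 note: 0% = DMSO only and full inhibition = tetraoctylammonium bromide control wells; nearly all actives have a fitted effect of over 70% in size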
Outline: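 A lymphoblastoid cell line of human origin was treated with library compounds across a concentration series for 24 hours, and viable cell number was estimated from ATP-driven luciferase light output. Hill modeling gave AC50.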

[7] = MultiTox-Fluor Cytotoxicity Assay - LYMP1-002 - Live Cells (AID 955); settings: LYMP1-002 lymphoblastoid live-cell protease fluorescence viability; series mostly up to 46.1 µM; note: % is set by controls: 0 for no effect and ±100 for the full control effect
Outline: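 Human lymphoblastoid LYMP1-002 cells, 2500/well in complete medium, rested 5 hr at 37 C, then exposed to compounds for 16 hr at 37 C. Live-cell protease cleavage of GF-AFC read by fluorescence (Ex/Em 405/510) after 60 min at room temperature; AC50 from Hill fits.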

[8] = MultiTox-Fluor Cytotoxicity Assay - LYMP1-003 - Live Cells (AID 962); settings: LYMP1-003 lymphoblastoid cells, MultiTox-Fluor live-cell protease fluorescence; series mostly up to 92.2 µM;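 note: 0% = DMSO only and full loss = 92 µM tetraoctylammonium bromide; cytotoxic hits lower the live-cell protease signal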
Outline: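 LYMP1-003 human lymphoblastoid cells (2500/well) in complete medium were preincubated 5 hr at 37 C, then exposed to compounds for 16 hr at 37 C. Live-cell protease cleavage of GF-AFC read by fluorescence (Ex/Em 405/510); AC50 from Hill fits.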

[9] = Cell Viability - LYMP1-003 - Assay at 24 hr (AID 963); settings: LYMP1-003 lymphoblastoid cell viability; series mostly up to 92.2 µM;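 note: plate controls were DMSO only for no effect and tetraoctylammonium bromide positive control for full effect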
Outline: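 Human lymphoblastoid LYMP1-003 cells (2500/well) were rested 5 hr at 37 C, then exposed to compounds in complete medium for 24 hr at 37 C. Cellular ATP was quantified by CellTiter-Glo luminescence, and AC50 values came from Hill fits of concentration-response data.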

[10] = Cell Viability - LYMP1-003 - Assay at 40 hr (AID 964); settings: LYMP1-003 lymphoblastoid viability; series mostly up to 92.2 µM; note: % is set by controls: 0 for no effect and ±100 for the full control effect; nearly all actives have a fitted effect of over 60% in size
Outline: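 Human lymphoblastoid LYMP1-003 cells, 2500/well in complete medium, rested 5 hr at 37 C, then exposed to compounds for 40 hr at 37 C. Viability read as intracellular ATP by CellTiter-Glo luminescence; AC50 from Hill fits of concentration-response data.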

[11] = Cell Viability - LYMP2-017 (AID 972); settings: LYMP2-017 lymphoblastoid cell viability; series mostly up to 92.2 µM; note: % is set by controls: 0 for no effect and ±100 for the full control effect; nearly all actives have a fitted effect of over 55% in size
Outline: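 Human lymphoblastoid cells (2500/well) were seeded in complete medium, held 5 hr at 37 C, then exposed to compounds for 24 hr at 37 C. Intracellular ATP was read by CellTiter-Glo luminescence after 30 min at room temperature, with AC50 values from Hill-equation fits.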

[12] = Cell Viability - LYMP2-021 (AID 974); settings: LYMP2-021 lymphoblastoid cells viability; series mostly up to 92.2 µM;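 note: compound exposure lasts 24 hours at 37 °C; % is set by controls: 0 for no effect and ±100 for the full control effect; nearly all actives have a fitted effect of over 55% in size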
Outline: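 Human lymphoblastoid cells (2500/well) were preincubated 5 hr at 37 C, then exposed to compounds for 24 hr at 37 C in complete medium. Intracellular ATP was read by CellTiter-Glo luminescence; AC50 came from Hill-equation fits of concentration-response data.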

[13] = Cell Viability - LYMP2-006 (AID 978); settings: LYMP2-006 lymphoblastoid cell viability, qHTS; series mostly up to 92.2 µM; note: % is set by controls: 0 for no effect and ±100 for the full control effect; nearly all actives have a fitted effect of over 60% in size
Outline: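 In this cytotoxicity screen, the human lymphoblastoid line grew in complete medium with test compounds for 24 hr at 37 C. Cellular ATP served as the viability signal.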

[14] = Cell Viability - LYMP2-007 (AID 979); settings: LYMP2-007 lymphoblastoid cell viability; series mostly up to 92.2 µM;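 note: cells exposed to compound for 24 h before reading; 0% = DMSO only and the negative end = 92 µM tetraoctylammonium bromide; nearly all actives have a fitted effect of over 60% in size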
Outline: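 Human lymphoblastoid cells (2500/well) were plated in complete medium, incubated 5 hr at 37 C, then exposed to compounds for 24 hr at 37 C. Intracellular ATP was read by CellTiter-Glo luminescence after 30 min at room temperature; AC50 from Hill fits.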

[15] = Cell Viability - LYMP2-014 (AID 983); settings: LYMP2-014 lymphoblastoid cells, viability qHTS; series mostly up to 92.2 µM;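 note: plate controls were DMSO only for no effect and 92 µM tetraoctylammonium bromide for full effect; nearly all actives have a fitted effect of over 50% in size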
Outline: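 Human lymphoblastoid cells (2500/well) were pre-incubated 5 hr at 37 C, then exposed to compounds in complete medium for 24 hr at 37 C. Intracellular ATP was read by CellTiter-Glo luminescence after 30 min at room temperature; AC50 from Hill fits.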

[16] = Cell Viability - LYMP2-016 (AID 984); settings: LYMP2-016 lymphoblastoid cell viability, qHTS; series mostly up to 92.2 µM; note: % is set by controls: 0 for no effect and ±100 for the full control effect; nearly all actives have a fitted effect of over 55% in size
Outline: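 Concentration-dependent ATP depletion measured in LYMP2-016 lymphoblastoid cells, 24 h, 37 C; luciferase-based luminescent detection; Hill-equation AC50.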

[17] = qHTS Assay for Identification of Small Molecule Inducers of Hypoxia Response (AID 2120; active = well fitted curve in the direction sought with a large enough effect in the signal ratio, with a control signal flat, not every such curve was filed as active; the % refers to the signal ratio; note: 0% is about no effect); settings: hypoxia response reporter cells, beta-lactamase ratio readout; series mostly up to 104 µM
Outline: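 HRE-beta-lactamase reporter in CellSensor HRE-bla ME-180 cells, 2500 cells/well in Opti-MEM with 0.5% dialyzed FBS; compounds tested as titration series, 17 h at 37 degrees C. CCF4 substrate 2.5 h at room temperature; AC50 from 460/530 nm ratio.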

[18] = qHTS assay for small molecule agonists of the antioxidant response element (ARE) signaling pathway measured by Nrf2-dependant transcriptional activity - cell viability counter screen (AID 720653; active = well fitted curve in the direction sought with a large enough effect in the repeat runs; an effect the other way counts as inactive or inconclusive; note: % is set by controls: 0 for no effect and ±100 for the full control effect); settings: ARE-bla HepG2 viability, CellTiter-Glo ATP luminescence, 16 h; hits give low values
Outline: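 Cytotoxicity counter screen: intracellular ATP quantified by CellTiter-Glo luminescence in the same ARE-bla HepG2 plates, after 16 h compound exposure and a 2 h beta-lactamase substrate step.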

[19] = qHTS assay for cell viability of HEK293 cells (AID 743288); settings: ATP luminescence (CellTiter-Glo), 18 h, hits give low values; note: % is set by controls: 0 for no effect and ±100 for the full control effect; nearly all actives have a fitted effect of over 50% in size
Outline: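 Luminescent ATP quantitation served as the viability read-out. Cells (parental HEK293, 2,000/well) received compounds after at least 5 h at 37 C and were exposed for 18 h before a 30 min room-temperature reagent step.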

[20] = Cell Viability - LYMP2-025 (AID 976); settings: LYMP2-025 lymphoblastoid cell viability; series mostly up to 92.2 µM;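 note: plate controls were DMSO only for no effect and tetraoctylammonium bromide control for full effect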
Outline: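 Human lymphoblastoid LYMP2-025 cells (2500/well) were pre-incubated 5 hr at 37 C, then treated with compounds for 24 hr at 37 C in complete medium. Viability was read as intracellular ATP by CellTiter-Glo luminescence; AC50 from Hill fits.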

CCOS(C)(=O)=O
inactive: Potency [1] > 92 µM | Potency [2] > 92 µM | outcome [3] | outcome [4] | outcome [5] | Potency [6] | outcome [7] | outcome [8] | outcome [9] | Potency [10] | Potency [11] | Potency [12] | Potency [13] | Potency [14] | Potency [15] | Potency [16] | Potency [17] | max response [18] -5.61% | max response [19] -14.8%

c1ccc(NNc2ccccc2)cc1
inactive: Potency [1] > 92 µM | Potency [2] > 92 µM | outcome [3] | outcome [4] | outcome [5] | Potency [6] | outcome [7] | outcome [8] | outcome [9] | Potency [10] | Potency [11] | Potency [12] | Potency [20] | Potency [13] | Potency [14] | Potency [15] | Potency [16] | Potency [17] | max response [18] 0.997% and 18.6% | max response [19] 2.88% and -1.77%

O=[N+]([O-])c1ccccc1O
inactive: Potency [1] > 92 µM | Potency [2] > 92 µM | outcome [3] | outcome [4] | outcome [5] | Potency [6] | outcome [7] | outcome [8] | outcome [9] | Potency [10] | Potency [11] | Potency [12] | Potency [20] | Potency [13] | Potency [14] | Potency [15] | Potency [16] | Potency [17] | max response [18] 5.01% | max response [19] 0.38%

Nc1cc(Cl)cc(Cl)c1
inactive: Potency [1] > 92 µM | Potency [2] > 92 µM | outcome [3] | outcome [4] | outcome [5] | Potency [6] | outcome [7] | outcome [8] | outcome [9] | Potency [10] | Potency [11] | Potency [12] | Potency [20] | Potency [13] | Potency [14] | Potency [15] | Potency [16] | Potency [17] | max response [18] -13% | max response [19] 5.59%

CC(C)C#N
inactive: Potency [1] > 92 µM | Potency [2] > 92 µM | outcome [3] | outcome [4] | outcome [5] | Potency [6] | outcome [7] | outcome [8] | outcome [9] | Potency [10] | Potency [11] | Potency [12] | Potency [20] | Potency [13] | Potency [14] | Potency [15] | Potency [16] | Potency [17] | max response [18] 1.74% | max response [19] 0.536%

Cc1ccc2c(c1N)C(=O)c1ccccc1C2=O
inactive: Potency [1] > 92 µM | outcome [3] | outcome [4] | outcome [5] | Potency [6] | outcome [7] | outcome [8] | outcome [9] | Potency [10] | Potency [11] | Potency [12] | Potency [20] | Potency [13] | Potency [14] | Potency [15] | Potency [16] | Potency [17] | max response [18] -21.8% and -21.2% | max response [19] -21.2% and -23%

Cc1cccc(C)c1N
inactive: Potency [1] > 92 µM | Potency [2] > 92 µM | outcome [3] | outcome [4] | outcome [5] | Potency [6] | outcome [7] | outcome [8] | outcome [9] | Potency [10] | Potency [11] | Potency [12] | Potency [20] | Potency [13] | Potency [14] | Potency [15] | Potency [16] | Potency [17] | max response [18] 4.9% | max response [19] -2.34%

O=C(O)c1cc(Cl)ccc1Cl
inactive: Potency [1] > 92 µM | Potency [2] > 92 µM | outcome [3] | outcome [4] | outcome [5] | Potency [6] | outcome [7] | outcome [8] | outcome [9] | Potency [10] | Potency [11] | Potency [12] | Potency [20] | Potency [13] | Potency [14] | Potency [15] | Potency [16] | Potency [17] | max response [18] -0.443% | max response [19] -1.88%

O=[N+]([O-])c1c(Cl)c(Cl)c(Cl)c(Cl)c1Cl
inactive: Potency [1] > 92 µM | Potency [2] > 92 µM | outcome [3] | outcome [4] | outcome [5] | Potency [6] | outcome [7] | outcome [8] | outcome [9] | Potency [10] | Potency [11] | Potency [12] | Potency [20] | Potency [13] | Potency [14] | Potency [15] | Potency [16] | Potency [17] | max response [18] -5.67% and 10.2% | max response [19] -12.6% and -27.3%

Nc1ccc([N+](=O)[O-])cc1[N+](=O)[O-]
inactive: Potency [1] > 92 µM | Potency [2] > 92 µM | outcome [3] | outcome [4] | outcome [5] | Potency [6] | outcome [7] | outcome [8] | outcome [9] | Potency [10] | Potency [11] | Potency [12] | Potency [20] | Potency [13] | Potency [14] | Potency [15] | Potency [16] | Potency [17] | max response [18] -10.3% | max response [19] 2.24%

Cl/C=C/Cl
inactive: Potency [1] > 92 µM | Potency [2] > 92 µM | outcome [3] | outcome [4] | outcome [5] | Potency [6] | outcome [7] | outcome [8] | outcome [9] | Potency [10] | Potency [11] | Potency [12] | Potency [20] | Potency [13] | Potency [14] | Potency [15] | Potency [16] | Potency [17] | max response [18] 1.77% | max response [19] -15.8%

c1ccc(Nc2ccc(Nc3ccccc3)cc2)cc1
inactive: Potency [1] > 92 µM | Potency [2] > 92 µM | outcome [3] | outcome [4] | outcome [5] | outcome [7] | outcome [8] | outcome [9] | Potency [10] | Potency [11] | Potency [12] | Potency [20] | Potency [13] | Potency [14] | Potency [15] | Potency [16] | Potency [17] | max response [18] -13.9% | max response [19] -19.5%
